Data taken from PubChem BioAssay (NCATS).
Results filed as inconclusive are left out. Values without a mark were called inactive. Activity calls are given as the source filed them. Calls follow the shape of the dose curve; as a rule, active = well fitted cell-killing curve with a large enough effect; inconclusive = small, poorly fitted or top-dose-only effect, or effect the other way; inactive = no such curve, though single readings can be large or run the other way.

assay: qHTS assay to identify small molecule inhibitors of chordoma cells - UCH-1 (AID 1259355); details: UCH-1 chordoma viability, CellTiter-Glo, 48 h, combination, with auranofin plus four topoisomerase inhibitors; series mostly up to 46.1 µM; activity, negative = inhibition: at the top concentration; also: nearly all actives have a fitted effect of over 55% in size
Source text: NIH Chemical Genomics Center [NCGC]
Chordoma is a rare and slow growing tumor that can occur anywhere along the spine, from the base of the skull to the tailbone. Current treatment options for chordoma is surgery and radiation therapy for those who are not candidates for surgery. But chordomas tend to return in the same location or surrounding areas of the original tumor after surgery and/or radiation. Chemotherapy can slow down the progression of the tumor. As chordoma is slow growing, the general cytotoxic agents that kill fast growing cells are ineffective, and some patients have been reported to respond to molecularly targeted drugs.
NCATS Pharmaceutical Collection (NPC) containing approximately 3000 clinically approved and investigational drugs were used to screen at 15 concentrations in a chordoma cell lines, UCH-1, to identify small molecule compounds that can inhibit chordoma cell growth.
NCGC Assay Protocol Summary:
Human chordoma cell line UCH-1 was dispensed at 800 per well in 4uL of culture medium into white solid bottom 1536-well plates (Corning Life Sciences, Corning, NY) using a Multidrop Combi (Thermo Scientific, Waltham, MA) dispenser. The assay plates were incubated at 37 C and 5% CO2 for an overnight, and then 23nL of compounds dissolved in DMSO and positive control were transferred using a Pintool station (Wako, San Diego, CA). Compound treatment was followed by the addition of 1uL of the combination compounds (1uM Auranofin, 500nM each of Camptothecin, Doxorubicin, Rubitecan, and Topotecan) and assay medium to each well of the assay plates using Flying Reagent Dispenser (FRD, Aurora Discovery, San Diego, CA). The assay plates were incubated at 37 C and 5% CO2 for 48hr. Then 5uL of CellTiter-Glo reagent (Promega Corporation, Madison, WI) was added to each well of the assay plates using FRD. After 30min incubation at room temperature, the luminescence signal was quantified using a ViewLux plate reader (PerkinElmer, Shelton, CT).
% is scaled to controls: 0 for no effect and ±100 for the full control effect; potency is read from the fitted curve at half-maximal effect.

SMILES | activity, negative = inhibition | Potency
CCCOc1cc(N)ccc1C(=O)OCCN(CC)CC | -8.07% [at 20.6 µM] | –
COc1ccc(/C=C/C(=O)O)cc1 | -8.93% | –
O=C(O)[C@H]1CN(C/C=C/P(=O)(O)O)CCN1 | -8.32% | –
C=C1CC[C@H](O)CC1=C/C=C1\CCC[C@]2(C)[C@@H]([C@H](C)/C=C/[C@H](C)C(C)C)CC[C@@H]12 | -6.79% | –
CCOc1cc(-c2nccc3cc(OC)c(OC)cc23)cc(OCC)c1OCC | -18.6% | –
C=C1[C@@H]2CC[C@@H](C2)C1(C)C | 5.58% | –
COc1ccc(C(=O)CCC(=O)O)c2ccccc12 | -4.88% | –
Cc1ccccn1 | -9.8% | –
[O]=[Bi][O][Bi]=[O] | -15.1% | –
CC(C)[C@@H]1CC[C@@H](C)C[C@H]1OC(=O)c1ccccc1O | -0.806% | –
c1ccc(-n2cnnn2)cc1 | -19.5% | –
NCC(O)CC(=O)O (stereo not given) | -34.6% | –
O=C(Cc1cccs1)N[C@@H]1C(=O)N2C(C(=O)[O-])=C(C[n+]3ccccc3)CS[C@H]12 | -10.3% | –
CN(C)CCC(O)(c1ccccc1)c1ccccc1Cl (stereo not given) | -10% | –
CCc1ccc(S(=O)(=O)O)cc1 | 1.55% | –
O=C(OC[C@H]1O[C@@H](OC(=O)c2cc(O)c(O)c(OC(=O)c3cc(O)c(O)c(O)c3)c2)[C@H](OC(=O)c2cc(O)c(O)c(OC(=O)c3cc(O)c(O)c(O)c3)c2)[C@@H](OC(=O)c2cc(O)c(O)c(OC(=O)c3cc(O)c(O)c(O)c3)c2)[C@@H]1OC(=O)c1cc(O)c(O)c(OC(=O)c2cc(O)c(O)c(O)c2)c1)c1cc(O)c(O)c(OC(=O)c2cc(O)c(O)c(O)c2)c1 | – | 15.8 µM (active)
CCCc1nc(C(C)(C)O)c(C(=O)OCc2oc(=O)oc2C)n1Cc1ccc(-c2ccccc2-c2nn[nH]n2)cc1 | -13.1% | –
O=C(O)CCC/C=C\C[C@@H]1[C@@H](/C=C/[C@@H](O)COc2cccc(Cl)c2)[C@H](O)C[C@@H]1O | -8.15% | –
CO/N=C(\C(=O)N[C@@H]1C(=O)N2C(C(=O)[O-])=C(C[n+]3cccc4c3CCC4)CS[C@H]12)c1csc(N)n1 | -3.51% | –
CC[C@H](C)[C@@H]1NC(=O)[C@H](Cc2ccc(O)cc2)NC(=O)[C@@H](N)CSSC[C@@H](C(=O)N2CCC[C@H]2C(=O)N[C@@H](CC(C)C)C(=O)NCC(N)=O)NC(=O)[C@H](CC(N)=O)NC(=O)[C@H](CCC(N)=O)NC1=O | -7.31% | –

SMILES | activity, negative = inhibition | Potency
CN1c2c(nc(N)[nH]c2=O)NCC1CNc1ccc(C(=O)NC(CCC(=O)O)C(=O)O)cc1 (stereo not given) | -13.4% | –
CC1(O)CCC(C(C)(C)O)CC1 (stereo not given) | -0.361% | –
CC(C)[C@@H](C)/C=C/[C@@H](C)[C@H]1CC[C@H]2/C(=C/C=C3\C[C@@H](O)CC[C@@H]3C)CCC[C@]12C | -10.1% | –
COC(=O)[C@@H](N)CS | -6.2% | –
C[N+]1(C)[C@@H]2CC(OC(=O)C(O)(c3cccs3)c3cccs3)C[C@H]1[C@@H]1O[C@@H]12 (stereo not given in full) | -19.8% | –
CC(CN1c2ccccc2Sc2cccnc21)N(C)C (stereo not given) | -5.82% | –
CO/N=C(\C(=O)N[C@@H]1C(=O)N2C(C(=O)[O-])=C(C[n+]3ccc(N)n3CCO)CS[C@H]12)c1csc(N)n1 | -1.54% | –
Oc1cccc(O)c1O | -17.6% | –
O=C(O)c1ccc(NC2OC[C@@H](O)[C@H](O)[C@H]2O)cc1 (stereo not given in full) | -2.51% | –
C#C[C@]1(O)CC[C@@H]2[C@H]3CCC4=CC(=O)CC[C@H]4[C@H]3C(=C)C[C@@]21CC | -11% | –
C=CC[C@@H]1/C=C(\C)C[C@H](C)C[C@H](OC)[C@H]2O[C@@](O)(C(=O)C(=O)N3CCCC[C@H]3C(=O)O[C@H](/C(C)=C/[C@@H]3CC[C@@H](O)[C@H](OC)C3)[C@H](C)[C@@H](O)CC1=O)[C@H](C)C[C@@H]2OC | -20.1% | –
O=C(OCc1ccccc1)c1cccnc1 | -23.5% | –
C=C1[C@H](CO)[C@@H](O)C[C@@H]1n1cnc2c(=O)[nH]c(N)nc21 | -1.4% | –
OC1OC[C@@H](O)[C@H](O)[C@@H]1O (stereo not given in full) | -23.1% | –
C#C[C@]1(O)CC[C@H]2[C@@H]3CCC4=C(CCC(=O)C4)[C@H]3CC[C@@]21C | -13.1% [at 20.6 µM] | –
O=C1/C(=C\c2cccs2)CCC/C1=C\c1cccs1 | -2.53% | –
CC(=O)Oc1cc(C(F)(F)F)ccc1C(=O)O | 5.32% [at 20.6 µM] | –
N#Cc1ccc2c(c1)N(CCCN1CCC(O)CC1)c1ccccc1S2 | -26% | –
NC(=S)N=Nc1ccc(NN=C(N)N)cc1 | -18.9% | –
CC/C(=C(/CC)c1ccc(OP(=O)(O)O)cc1)c1ccc(OP(=O)(O)O)cc1 | -3.19% | –
